Rows were chosen to be rich in hits. Some 3.5% of all compounds tested hit in one or more screens of this group.
mHTT-CaM PPI inh – mutant huntingtin-calmodulin interaction inhibitors – biochemical, AlphaScreen, primary screen. inhibition, % at 15 µM. AlphaScreen His-mHTT/GST-CaM binding, luminescence. 190,000 compounds, 3.6% hits. AID 1671202, 2021. P42858;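 also: 0% = both proteins with DMSO and 100% = one protein alone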
Pf apPOL inh – Pf-apPOL inhibitors, biochemical, fluorescence | Plasmodium falciparum apicoplast DNA polymerase (apPOL) | Recombinant Pf-apPOL, molecular beacon fluorescence, 1.5 h | inhibition, % at 10 µM | 210,000 compounds, 0.25% hits
* = called active by the depositor; . = no result given; ! = not confirmed by another sample. Rule as the data show it: active = inhibition above about 50%; inactive = the rest.

SMILES | mHTT-CaM PPI inh | Pf apPOL inh
CCOc1ccc(C(=O)N2CCc3c(c(C(=O)NCc4ccccc4)nn3C)C2)cc1 | -17 | -11
N#C/C(=C\c1cn(Cc2ccc(Cl)cc2)c2ccccc12)c1nn(CCO)c(N)c1C#N | 69* | -2
CCCCOc1ccccc1NC(=O)c1cccnc1 | 0 | -4
COc1ccc(C2C(C#N)=C(N)Oc3n[nH]c(C)c32)cc1COc1cccc(Cl)c1 (centres undefined) | 69* | 2
Cc1nc(N2CCOCC2)c2c(C)c(C(=O)Nc3ccc([N+](=O)[O-])cc3C)sc2n1 | 52* | -5
Cn1cnc2cc(-c3noc(-c4ccc(Br)cc4)n3)ccc21 | -1 | 1
Cc1ccc2oc(-c3cc(N)ccc3O)nc2c1 | 34 | -10
COc1cc(C=Nc2ccccc2O)c([N+](=O)[O-])cc1OC | 86* | -6
C=CCc1ccccc1OCCn1c(CN(C)C(=O)c2ccco2)nc2ccccc21 | 45 | -5
COc1ccc(NC(=O)CSc2cccc3cccnc23)cc1 | 53*! | -7
CC(=O)Nc1cccc2c(C(=O)NC(C)c3ccc(C)cc3C)ccnc12 (centres undefined) | 0 | 0
CC1=NN(C(=O)COc2cc(C)c(Cl)c(C)c2)C(O)(C(F)(F)F)C1 (centres undefined) | 12 | -3
CCOc1ccccc1CN1CCc2nc(N3CCN(CC)CC3)ncc2C1 | 26 | -1
COc1cccc(/C=C2\C(=O)NN(c3ccccc3)C2=O)c1 | 6 | 2
CSc1cccc(NC(=O)C(=O)NCCC2=CCCCC2)c1 | -14 | -6
O=C(COc1ccccc1)NC(c1ccc([N+](=O)[O-])cc1)c1cc(Cl)c2cccnc2c1O (centres undefined) | 32 | -8
Cc1ccccc1C(=O)Nc1nnc(C2CC(=O)N(c3ccc(S(C)(=O)=O)cc3)C2)o1 (centres undefined) | 46 | -1
NC1=NC(c2ccc(Cl)cc2)=CC(c2ccc(F)cc2)S1 (centres undefined) | 68* | .
Cc1cccc(NC(=O)NC2CC(=O)N(c3cccc(F)c3)C2)n1 (centres undefined) | -1 | -6
CC1CCC2(CC1)N=C(c1ccccc1)C(=O)N2CC(=O)Nc1cccc(Cl)c1 (centres undefined) | 70* | -6
COc1cc(NC(=O)N2CC3CCCN3c3ccccc32)cc(OC)c1 (centres undefined) | 50 | 4
Cc1ccc(N2CCN(S(=O)(=O)c3ccc(Cl)c(Cl)c3)CC2)nn1 | -10 | -8
O=C(CCc1c[nH]c2ccccc12)N1CCc2c(nc3cc(-c4ccccc4)[nH]n3c2=O)C1 | 8 | 10
COc1ccc(Cl)cc1NC(=O)C1CCN(c2nccc(C)n2)CC1 | -8 | 0
CSCCn1c(-c2ccccc2)cc(C(=O)NCc2ccco2)c1C | . | -349
SMILES | mHTT-CaM PPI inh | Pf apPOL inh
CCOc1cc2c(c([N+](=O)[O-])c1)NC(C(C)C)C1CC=CC21 (centres undefined) | 73* | 1
O=C(c1cccc(F)c1)N1CCC(n2nc(-c3ccsc3)ccc2=O)CC1 | 95* | -1
CSc1nc2ccc(NC(=O)c3ccccc3F)cc2s1 | -2 | 14
Cc1cc(N)n2nc(-c3ccc(Cl)cc3)cc2n1 | 3 | 8
COc1ccc(O)c(C(=O)C=Cc2ccc3c(c2)OCCO3)c1 | 61* | 6
COc1cc(C)c(C)cc1S(=O)(=O)Nc1cccc(-c2ccc(N3CCCC3)nn2)c1 | 77* | -3
Cc1c(Cl)cccc1NC(=O)N1CC(C)Oc2ccccc21 (centres undefined) | -5 | -18
COc1ccc(C2Nc3c(OC)cccc3C3C=CCC32)cc1[N+](=O)[O-] (centres undefined) | 66* | -5
COc1ccc(N2C(=O)CSC23CCN(C(=O)CCCl)CC3)cc1 | -3 | -1
CCCCCNc1nc(C(C)C)c2c(c1C#N)CC(C)(C)OC2 | -22 | 27
COc1ccc(-c2csc(N)n2)cc1OC | 18 | -2
COc1cc(OC)c2c(-c3ccccc3)cc(=O)oc2c1C(CCN1CCN(c2ccccc2)CC1)c1ccc(N(C)C)cc1 (centres undefined) | 69* | -6
COc1ccc(C(=O)Nc2cccc(O)c2)cc1OC | 3 | -2
COc1cccc(C2C3=C(Nc4ncnn42)c2ccccc2OC3c2ccc(F)cc2)c1 (centres undefined) | 23 | 1
O=C(NCc1ccco1)N1CCC(OCc2nc(C3CC3)no2)CC1 | -3 | -4
Cc1c(CC(Cl)(Cl)Cl)c2c(n1-c1ccccc1[N+](=O)[O-])CCCC2=O | 33 | -6
O=[N+]([O-])c1cc(Cc2ccccc2)ccc1O | 26 | 7
